USP2a inh = USP2a (human) protease inhibition. O75604. USP2 core, Ub-CHOP2 coupled fluorogenic reporter, 485/531. Potency, µM (titrated, usually from 38.3 µM), usual class: inhibitors. actives 0.01% (n = 330,000). AID 463254
Target sequence (O75604 whole entry, looked up): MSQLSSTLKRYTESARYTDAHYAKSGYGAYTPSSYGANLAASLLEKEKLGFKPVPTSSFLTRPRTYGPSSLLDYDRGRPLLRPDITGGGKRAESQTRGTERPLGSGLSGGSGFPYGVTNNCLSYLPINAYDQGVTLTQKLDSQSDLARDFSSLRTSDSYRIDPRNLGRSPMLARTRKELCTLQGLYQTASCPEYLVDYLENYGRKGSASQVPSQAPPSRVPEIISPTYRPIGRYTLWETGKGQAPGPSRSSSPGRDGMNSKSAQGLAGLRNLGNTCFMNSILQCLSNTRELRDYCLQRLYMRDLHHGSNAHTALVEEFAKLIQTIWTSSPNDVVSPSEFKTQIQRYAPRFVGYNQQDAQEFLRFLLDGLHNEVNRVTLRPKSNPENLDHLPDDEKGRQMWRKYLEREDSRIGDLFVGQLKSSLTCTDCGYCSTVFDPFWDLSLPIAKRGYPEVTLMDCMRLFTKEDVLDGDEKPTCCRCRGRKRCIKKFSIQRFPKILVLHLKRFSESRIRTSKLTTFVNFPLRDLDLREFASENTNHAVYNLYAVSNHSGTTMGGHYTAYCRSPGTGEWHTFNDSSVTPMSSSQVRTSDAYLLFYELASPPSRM
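Deubiquitinase activity read as fluorescence (485/531 nm) after Ub-CHOP2 cleavage activates the enterokinase reporter on its substrate; USP2 core 10nM, Ub-CHOP2 and substrate 25nM each, 30min compound preincubation then 60min RT; data normalized to NEM, curves fitted.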
a7 integrin act = activators of alpha7 integrin expression for muscular dystrophy | alpha7betagal myoblasts, beta-gal FDG fluorescence, 48 h | Potency, µM (highest dose often 38.3 µM), most hits filed as activators | actives 0.064% (n = 350,000) | AID 624291; also: nearly all actives have a fitted effect of over 60% in size
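Alpha7betagal+/- myoblasts (passage 13) were plated 16-24 hr, then exposed to compounds (1:260 dilution of DMSO stock) for 48 hours at 37C. After MPER lysis, β-galactosidase reporter activity was read as FDG fluorescence (ex 480/em 540) after 30 minutes.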
ClpP mod = qHTS Assay for Activators of ClpP; ATP-dependent Clp protease proteolytic subunit (Bacillus subtilis (strain 168)), P80244; actives 1.9% (n = 340,000); purified B. subtilis ClpP, FRET peptide cleavage, 20 min; Potency, µM (top dose mostly 57.5 µM); active = well fitted falling curve with a large enough effect; inconclusive = small, poorly fitted or top-dose-only effect; inactive = no such curve, though single readings can be large or run the other way; also: the source files actives as falling curves though it sought activators and does not explain the sign; nearly all actives have a fitted effect of over 65% in size
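Buffer: 100 mM Tris/HCl pH8, 100 mM KCl, 0.05% low protease BSA, 2.5% glycerol, 0.01% Tween-20. ClpP 10 microg/mL final; 20 min RT; delta FRET normalized to ADEP and DMSO controls.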
Pin1 inh = inhibitors of human Pin1; Q13526; actives 0.009% (n = 390,000); Pin1 FP peptide displacement, HiFluor488, 10 min; AID 504891; Potency, µM (top dose mostly 115 µM), usual class: inhibitors; active = well fitted inhibition curve with a large enough effect in the polarisation, with a control signal flat, not every such curve was filed as active; inconclusive = small, poorly fitted or top-dose-only effect, or effect the other way, or a change in a side signal; inactive = no such curve, though single readings can be large or run the other way; the % refers to the polarisation
PKM2 activator = activators of human pyruvate kinase M2; actives 0.34% (n = 260,000); AID 1631; Potency, µM (top dose mostly 57.5 µM), most hits filed as activators; purified PKM2, Kinase-Glo ATP luminescence, activation; response scale: 0% is enzyme alone, no compound; also: nearly all actives have a fitted effect of over 55% in size
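Kinase-Glo luminescence reports ATP generated from ADP (0.1 mM) and PEP (0.5 mM) by purified hPK-M2 after 1 h at room temperature, pH 7.2 imidazole buffer; intermediate enzyme activity allows detecting inhibitors and activators.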
IL-2 act = activators of IL-2; activation, % (series mostly up to about 46 µM); actives 0.065% (n = 360,000); IL-2 activation reporter assay, cell-based qHTS; stimulated with anti-CD3/CD4/CD28 beads; in transgenic mouse T cells; AID 652025; in the data active = activation above about 50%; inconclusive = mostly about 30% to 49%
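Using fluorescent plate cytometry, EGFP and DsRed are detected in transgenic mouse T cells stimulated 18 h at 37 degrees C with antibody-coated beads after 60 min compound pretreatment.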
Hits are given with their value; - = inactive; ? = inconclusive; . = no result shown; [ ] = remark or other dose. Most compounds without a hit are left out; they make up all but 1.9% or so of the library. Unless noted, calls follow the shape of the dose curve; as a rule, active = well fitted curve in the direction sought with a large enough effect; inconclusive = small, poorly fitted or top-dose-only effect, or another doubt; inactive = no such curve, though single readings can be large; an effect the other way counts as inactive or inconclusive.

SMILES | USP2a inh | a7 integrin act | ClpP mod | Pin1 inh | PKM2 activator | IL-2 act
CCNC(=O)NC(=O)C(C)OC(=O)c1oc2ccc(OC)cc2c1C (stereo not given) | - | - | 31.6µM | - | - | -
C=C1CCN(C(Cc2ccccc2)C(=O)Nc2ccc(OC)cc2)S(=O)(=O)c2ccccc21 (stereo not given) | . | . | . | - | . | .
N#Cc1ccc(C(C(=O)NCc2ccccc2)n2c(=O)c(-c3cc4ccccc4[nH]3)nc3ccccc32)cc1 (stereo not given) | . | . | - | . | . | -
CC1CC2(CCCCC2)Nc2ccc3ccccc3c21 (stereo not given) | - | - | 18µM | - | - | -
CC1=CC(c2ccccc2)n2nc(N3C(=O)C4CC=CCC4C3=O)nc2N1 (stereo not given) | - | - | 2.2µM | - | - | -
COC(=O)c1ccc(C(=O)OC)c(N)c1 | - | . | . | . | - | .
Cc1cccc(NC(=O)c2cc(-c3ccc(C)s3)nc3ccccc23)n1 | - | - | 15.8µM | - | - | -
O=C(Nc1ccc(-c2nc3ncccc3o2)cc1)c1ccco1 | - | - | 28.2µM | ? | - | -
COC(=O)C1=C[C@@H](C(=O)OC)C2C3=C(C(=O)[C@]2(C)NC(=O)c2ccccc2)[C@H](C)n2c(=O)n(-c4ccccc4)c(=O)n2[C@@H]3C1 (stereo not given in full) | . | . | . | - | . | .
COC(=O)c1ccc(C2SCC(=O)N2Cc2ccccc2)cc1 (stereo not given) | - | - | - | - | . | -
CCOc1ccc(-c2nnn(CC(=O)Nc3cc(OC)ccc3OC)n2)cc1OCC | - | - | - | - | - | -
Cc1ccccc1-c1nc2c(s1)CCc1onc(-c3ccc(Cl)cc3)c1-2 | - | - | ? | - | . | -
CNC(=S)N1CCN(S(=O)(=O)c2ccc3ccccc3c2)CC1 | - | - | - | - | 20µM | -
CCCCNC(=S)NCCCc1cnc[nH]1 | . | . | . | - | . | .
CN(C)c1ccc(CNC(=O)Cn2c(-c3cccs3)cc3cc(Cl)ccc32)cc1 | . | . | 25µM | - | . | .
Nc1ccc(S(=O)(=O)N2CCN(S(=O)(=O)c3ccc4c(c3)OCCO4)CC2)cc1 | . | . | . | - | . | .
Cc1ccc(Nc2nc(-c3cccnc3)nc3ccccc23)cc1 | - | - | . | - | - | -
Cc1ccc(S(=O)(=O)N2CCN(C(=O)/C=C/c3ccco3)CC2)cc1 | - | - | - | - | - | -
Cc1sc2ncnc(N/N=C/c3cccc(O)c3)c2c1C | - | - | - | - | - | -
C=CCn1c(SCCC)nc2ccccc2c1=O | . | . | - | - | . | .
CNc1nnc(SCC(=O)c2cc(C)n(C3CC3)c2C)s1 | - | 12.6µM | - | - | . | -
Cc1cc2c(s1)c1cnn(Cc3ccc(F)cc3Cl)c(=O)c1n2C | . | . | . | - | . | .
Nc1nnc(-c2cn(-c3ccccc3)nc2-c2ccccc2)o1 | - | - | 25.1µM | ? | - | -
O=C(Cn1ccc2ccccc2c1=O)NCCC(=O)Nc1cccc(Cl)c1 | - | - | 17.8µM | - | - | -
CCCCCNC(=O)C(c1cc2ccccc2o1)n1c(=O)c(-c2cc3ccccc3[nH]2)nc2ccccc21 (stereo not given) | . | . | - | . | . | -
SMILES | USP2a inh | a7 integrin act | ClpP mod | Pin1 inh | PKM2 activator | IL-2 act
Cc1ccccc1NC(=O)c1ccc(NC(=O)N2CCSc3ncccc32)cc1 | . | . | ? | - | . | .
CCCCCn1c(=O)[nH]c2cc(C(=O)NCCCN3CCC(C)CC3)ccc2c1=O | - | - | 28.2µM | - | - | -
O=C(O)CC(C(=O)O)c1cn(Cc2ccccc2)c2ccccc12 (stereo not given) | - | - | 28µM | - | - | -
CCC(=O)Nc1ccc(-c2cc3ccccc3oc2=O)cc1 | - | - | . | - | - | -
CNC(=S)N(CCc1ccccc1)Cc1cc2cc(OC)c(OC)cc2[nH]c1=O | - | - | 35µM | - | - | -
NS(=O)(=O)c1cccnc1Nc1c(Cl)cccc1Cl | - | - | 28µM | - | - | -
CCCCCn1c(=O)[nH]c2cc(C(=O)NCCN(CC)CC)ccc2c1=O | - | - | 25.1µM | - | - | -
COc1ccc(N2CCN(S(=O)(=O)c3ccc4c(c3)CC(C)N4C(C)=O)CC2)cc1 (stereo not given) | . | . | - | - | . | .
COc1ccc(S(=O)(=O)N2CCC(n3cnc4ccccc43)CC2)cc1 | - | - | . | - | 16µM | -
CCOc1ccc2[nH]c(=O)c(CN(CCO)C(=O)c3ccc(OC)c(OC)c3)cc2c1 | - | - | 28µM | - | - | -
